HT1080-NT tox = kills 2HG-producing HT-1080-NT fibrosarcoma cells. Potency, µM (highest dose often 46.1 µM), without a hit: at the highest dose activity, negative = less viability, actives largely listed as cytotoxic. hit rate 1.6% among 360,000. HT-1080-NT fibrosarcoma viability, CellTiter-Glo ATP luminescence, 48 h. AID 686970;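 also: NT is the 2HG producing partner of a matched IDH1 knockdown line; potency is read from the fitted curve at half-maximal effect; 0% = DMSO-treated cells and -100% = media-only wells without cells; nearly all actives have a fitted effect of over 55% in size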
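Toxicity toward the 2HG-producing NT line was scored as %Activity, normalised to DMSO and no-cell wells, from CellTiter-Glo luminescence after 48 hours' treatment.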
IL-1B inflam inh = inhibitors of inflammasome signaling (IL-1 beta secretion). THP-1 LPS/ATP IL-1B secretion, AlphaLISA, 16 h; stronger effect = lower value. activity change, % at 57.5 µM. hit rate 4.7% among 360,000; in the data active = activity change below about -50%; inconclusive = mostly about -30% to -49%
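THP-1 cells pretreated 1 hr with compounds (up to 57.5 uM final), then stimulated with LPS (250 ng/mL final) plus ATP (1.25 mM final); secreted IL-1B measured by AlphaLISA after 16 hr, decreased signal indicating inhibition.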
HT1080 IDH1KD tx = toxicity to HT-1080 IDH1 knockdown cells (counter line). HT-1080 IDH1 knockdown viability, ATP luminescence, 48 h. Potency, µM (titrated, usually from 46.1 µM), for the others: at the top dose activity, negative = toxicity, actives largely listed as cytotoxic. hit rate 2% among 360,000. AID 686971;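 also: potency is read from the fitted curve at half-maximal effect; 0% = DMSO wells and -100% = cell-free medium wells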
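Viability of IDH1-knockdown HT-1080 fibrosarcoma cells was assessed by CellTiter-Glo after 48 h at 37 °C with titrated compound; concentration-effect curves were classified by fit quality and response size.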
DT40 TDP1 CPT = growth inhibition of DT40 Tdp1-/-;hTDP1 cells with camptothecin (screen for TDP1 inhibitors). chicken DT40 Tdp1-/-;hTDP1 cells + 20 nM CPT, ATP luminescence, 48 h. Potency, µM (series often up to 46.2 µM), for inactives: top-dose activity change, negative = growth inhibition, hits mostly inhibitors. hit rate 12% among 420,000; also: potency is read from the fitted curve at half-maximal effect; nearly all actives have a fitted effect of over 55% in size
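Cell growth measured by CellTiter-Glo luminescence after a minimum 48 h, 37 C compound exposure with 20 nM CPT in Tdp1-knockout DT40 cells stably expressing hTDP1, seeded 400/well; qHTS titration format.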
TDP1 cell noCPT = qHTS for Inhibitors of human tyrosyl-DNA phosphodiesterase 1 (TDP1): qHTS in cells in absence of CPT; Potency, µM (top dose mostly 46.2 µM), for the others: top-dose activity change, negative = growth inhibition, actives largely listed as inhibitors; hit rate 15% among 420,000; AID 686978, 2013; DT40 Tdp1-/- hTDP1 cells, no CPT, ATP luminescence, 48 h; also: potency is read from the fitted curve at half-maximal effect; nearly all actives have a fitted effect of over 55% in size
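Readout: luminescence from CellTiter-Glo after 30 min in the dark at RT. Cells: DT40 Tdp1-/- with stable hTDP1, 400/well. Exposure: compounds alone, ≥48 hr, 37 °C.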
Numbers without * were called inactive. In the library only some 19% were active in any assay of this set; here they are far more common. Unless noted, calls follow the shape of the dose curve; as a rule, active = well fitted curve in the direction sought with a large enough effect; inconclusive = small, poorly fitted or top-dose-only effect, or another doubt; inactive = no such curve, though single readings can be large; an effect the other way counts as inactive or inconclusive. Unless noted, % is scaled to controls: 0 for no effect and ±100 for the full control effect.

For Cc1cccc(NC(=O)c2nc[nH]c2C(=O)Nc2cccc(C)c2)c1 the results were HT1080-NT tox -26%, IL-1B inflam inh 3, HT1080 IDH1KD tx inconclusive, DT40 TDP1 CPT inconclusive and TDP1 cell noCPT 10µM*.
`COc1ccc(Sc2nc(-c3ccccn3)ncc2OC)cc1` gave HT1080-NT tox inconclusive, IL-1B inflam inh 25, HT1080 IDH1KD tx inconclusive, DT40 TDP1 CPT 2.9µM* and TDP1 cell noCPT 3.3µM*.
`CCN(CC)S(=O)(=O)c1cc(NC(=O)c2ccccc2OCc2c(C)noc2C)ccc1C` gave HT1080-NT tox -7%, IL-1B inflam inh -10, HT1080 IDH1KD tx -10%, DT40 TDP1 CPT 16µM* and TDP1 cell noCPT 16µM*.
`COc1ccc(N(C)S(=O)(=O)c2ccc3c(c2)CCN3C(=O)C2CC2)c(OC)c1` gave HT1080-NT tox -9%, IL-1B inflam inh 6, HT1080 IDH1KD tx -9%, DT40 TDP1 CPT 16µM* and TDP1 cell noCPT 18µM*.
For COc1ccc(NS(=O)(=O)c2ccc(N3CCCCC3)c(NC(=O)C(C)NC(N)=O)c2)cc1 (stereo unspecified) the results were HT1080-NT tox 0%, IL-1B inflam inh -8, HT1080 IDH1KD tx -3%, DT40 TDP1 CPT inconclusive and TDP1 cell noCPT inconclusive.
CNc1ncnc2ccc(-c3cccc(OC)c3)cc12 was read as DT40 TDP1 CPT 16µM* and TDP1 cell noCPT 23µM*.
COc1ccc(CCN(Cc2cccs2)S(=O)(=O)c2ccc(S(=O)(=O)N3CCC(C)CC3)cc2)cc1OC was read as HT1080-NT tox 5%, IL-1B inflam inh 7, HT1080 IDH1KD tx 4%, DT40 TDP1 CPT -28% and TDP1 cell noCPT inconclusive.
CCCN1C(=O)c2[nH]nc(-c3cccc(OC)c3)c2C1c1ccccn1 (stereo unspecified) was read as DT40 TDP1 CPT inconclusive and TDP1 cell noCPT 21µM*.
Screening COC(=O)c1cn(CCC#N)nc1-c1ccc2ccccc2c1 returned HT1080-NT tox -11%, IL-1B inflam inh -51*, HT1080 IDH1KD tx -11%, DT40 TDP1 CPT 8% and TDP1 cell noCPT -3%.
For CC1=NN(c2ccccc2)C(=O)/C1=C/C=C/c1ccccc1 the results were HT1080-NT tox 3.3µM*, IL-1B inflam inh -129*, HT1080 IDH1KD tx 9.2µM*, DT40 TDP1 CPT -76% and TDP1 cell noCPT 2.6µM*.
For Cc1nnc2sc(SCC(=O)Nc3nccs3)nn2c1=O the results were HT1080-NT tox 6%, IL-1B inflam inh 11, HT1080 IDH1KD tx 19%, DT40 TDP1 CPT inconclusive and TDP1 cell noCPT inconclusive.
CN(C)S(=O)(=O)c1cccc(NC(=O)CN2C(=O)NC(Cc3ccccc3)C2=O)c1 (stereo unspecified) was read as HT1080-NT tox 8%, IL-1B inflam inh 22, HT1080 IDH1KD tx 3%, DT40 TDP1 CPT -23% and TDP1 cell noCPT inconclusive.
Cc1cc(C)nc(/N=C(\N)Nc2ccc(F)c([N+](=O)[O-])c2)n1 was read as HT1080-NT tox 0%, IL-1B inflam inh -92*, HT1080 IDH1KD tx -3%, DT40 TDP1 CPT inconclusive and TDP1 cell noCPT inconclusive.
For Cc1cc(NC(=O)CC2CCCC2)n(-c2nc3ccccc3[nH]2)n1 the results were HT1080-NT tox inconclusive, IL-1B inflam inh -9, HT1080 IDH1KD tx 18µM*, DT40 TDP1 CPT inconclusive and TDP1 cell noCPT 21µM*.
`CC(=O)N1c2ccc(F)c(F)c2C[C@H]1C` gave HT1080-NT tox 12%, IL-1B inflam inh 25, HT1080 IDH1KD tx 9%, DT40 TDP1 CPT -29% and TDP1 cell noCPT -6%.
`CCNC(=O)c1ccc(C23CC4CC(CC(C4)C2)C3)o1` gave HT1080-NT tox 9%, IL-1B inflam inh 14, HT1080 IDH1KD tx 8%, DT40 TDP1 CPT inconclusive and TDP1 cell noCPT 15µM*.
For O=C(N/N=C/C=C/c1ccccc1[N+](=O)[O-])c1cc(-c2cccnc2)nc2ccccc12 the results were HT1080-NT tox 7%, IL-1B inflam inh -14, HT1080 IDH1KD tx 11%, DT40 TDP1 CPT inconclusive and TDP1 cell noCPT 21µM*.
Screening COc1cc(/C=C/C(=O)O)cc(S(=O)(=O)Nc2cc(S(=O)(=O)N3CCCCC3)ccc2Cl)c1OC returned HT1080-NT tox 6%, IL-1B inflam inh 2, HT1080 IDH1KD tx 9%, DT40 TDP1 CPT -8% and TDP1 cell noCPT 6%.
CN(C)CCCNc1c2ccccc2nc2ccccc12 was read as HT1080-NT tox 4.1µM*, IL-1B inflam inh -103*, HT1080 IDH1KD tx 5.2µM*, DT40 TDP1 CPT 2.9µM* and TDP1 cell noCPT 2.6µM*.
OCC(O)COc1ccc(Cl)cc1 (stereo unspecified) was read as DT40 TDP1 CPT -17% and TDP1 cell noCPT -21%.
For CCCNC(=O)c1cc2c(c(-c3cccc(-c4ccc(F)cc4)c3)n1)[C@@H](CCO)N(S(=O)C(C)(C)C)C2 (stereo partly specified) the results were HT1080-NT tox inconclusive, IL-1B inflam inh -28, HT1080 IDH1KD tx inconclusive, DT40 TDP1 CPT inconclusive and TDP1 cell noCPT inconclusive.
CCCOc1ccccc1C1NC(=O)NC(C)=C1C(=O)OCc1ccccc1 (stereo unspecified) was read as HT1080-NT tox inconclusive, IL-1B inflam inh -71*, HT1080 IDH1KD tx inconclusive, DT40 TDP1 CPT 23µM* and TDP1 cell noCPT inconclusive.
Screening COc1ccccc1CNC(=O)COC(=O)/C=C/c1ccc2c(c1)OCO2 returned HT1080-NT tox 1%, IL-1B inflam inh -1, HT1080 IDH1KD tx 8%, DT40 TDP1 CPT -17% and TDP1 cell noCPT -12%.
Screening O=C(Nc1ccc(NC(=O)c2ccc(Br)cc2)c(Cl)c1)c1ccc(Br)cc1 returned DT40 TDP1 CPT 7% and TDP1 cell noCPT 4%.
Cc1sc2ncnc(N(C)C3CCCCC3)c2c1C was read as HT1080-NT tox -13%, IL-1B inflam inh 50, HT1080 IDH1KD tx -17%, DT40 TDP1 CPT -28% and TDP1 cell noCPT inconclusive.
Screening COc1ccc(S(=O)(=O)NCc2ccccn2)c(C)c1C returned HT1080-NT tox 15%, IL-1B inflam inh -11, HT1080 IDH1KD tx 15%, DT40 TDP1 CPT -14% and TDP1 cell noCPT inconclusive.
O=C(c1ccccn1)C1CCCN(Cc2nc(Cc3cccc(F)c3)no2)C1 (stereo unspecified) was read as HT1080-NT tox 20%, IL-1B inflam inh 5, HT1080 IDH1KD tx 14%, DT40 TDP1 CPT inconclusive and TDP1 cell noCPT inconclusive.
Screening C=CC[C@@H](CC(=O)N[C@@H](CO)Cc1ccccc1)C(=O)N[C@H](COC(=O)[C@@H](CC=C)Cc1ccc(F)cc1)Cc1ccccc1 returned HT1080-NT tox 1%, IL-1B inflam inh 14, HT1080 IDH1KD tx -2%, DT40 TDP1 CPT inconclusive and TDP1 cell noCPT inconclusive.

Screening data deposited in PubChem by National Center for Advancing Translational Sciences (NCATS).
